# In PubChem BioAssay:
# Results filed as inconclusive are left out. Active and inactive are the calls of the source.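 How the source made its calls, unless noted: active means normalized viability below 100% at a tested concentration; inactive means the rest.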
# Tests used:
# [1] = stimulators of nuclear beta-catenin in C2C12, primary screen, imaging, WNT3A-conditioned medium, mouse C2C12, NPC library (AID 1117326; in the data active means nuclear beta-catenin stimulation mostly above about 4.2%, no sharp cut-off; inactive means mostly below about 10%); conditions: stronger effect = higher value
# [2] = stimulators of insulin release from INS-1E, primary screen, cell-based, 5 mM glucose, NPC library (AID 1117329;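 active means compound raises insulin release from rat beta cells at 5 mM glucose, no numeric limit stated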); conditions: rat INS-1E insulin secretion, at 10 µM, stronger effect = higher value
# [3] = growth inhibition of GSK3B-pretreated HCT116 cells – cell-based, CellTiter-Glo, 0.2 to 20 µM (AID 1117336;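 active means compounds lowering colon cancer cell viability after pretreatment blocking the GSK3B kinase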); conditions: HCT116 viability after GSK3B inhibitor, at 20 µM, stronger effect = higher value
# [4] = inhibition of endothelial tube formation, primary screen, imaging, VEGF stimulated, CD31 staining, tube area, NPC library (AID 1117340;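 active means compound that reduces growth-factor-driven endothelial tube area in a mixed cell culture, no cutoff stated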); conditions: VEGF-stimulated ADSC/ECFC co-culture, at 10 µM, stronger effect = higher value
# [5] = glucagon-like peptide 1 release enhancers, primary assay, NCI-H716 cell line, NPC library (AID 1117341;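 active means compound raises GLP1 secretion from the human gut endocrine cells, with no numeric limit stated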); conditions: NCI-H716 cells, at 10 µM, stronger effect = higher value
# [6] = HCT116 colon cancer cell growth inhibition, primary screen, CellTiter-Glo luminescence, NPC library (AID 1117342;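 active means compounds that lower survival of HCT116 colon cancer cells in the luminescence readout, no numeric limit stated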); conditions: at 20 µM (top of the series)
# [7] = CellTiter-Glo luminescent readout of SW480 viability loss, NPC library primary (AID 1117343;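 active means compounds that lower viability of the colon cancer cells in the luminescence readout, with no numeric limit stated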); conditions: CellTiter-Glo luminescence; at 20 µM (top of the series) unless noted
# [8] = decreased DLD-1 cellular survival, CellTiter-Glo luminescent readout, NPC compound collection, primary HTS (AID 1117346;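 active means compounds that lower survival of DLD-1 colon cancer cells in the luminescence readout, no cutoff given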); conditions: DLD-1 viability, CellTiter-Glo luminescence; at 20 µM (top of the series)
# [9] = growth inhibition of DIPG glioma cells, dose response, cell-based, SU-DIPG-XVII, MIPE5.0, CellTiter-Glo, qHTS (AID 1347060; cut-off not given, nearly all actives have AC50 up to about 26 µM;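 on AC50: cells exposed to compound for 48 hours before viability readout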); conditions: SU-DIPG-XVII viability, CellTiter-Glo ATP luminescence
# [10] = viability loss in pontine glioma line – cell-based, SU-DIPG-XXV, MIPE5.0, CellTiter-Glo, qHTS, dose response (AID 1347065; cut-off not given, nearly all actives have AC50 up to about 26 µM;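 further: cells exposed to compound for 48 hours before ATP readout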); conditions: CellTiter-Glo ATP luminescence
# [11] = sensitizers of A549 cells to miR-34 induction, primary screen, imaging, A549 dox-inducible miR-34, nuclei and caspase counts (AID 1347080;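 active means compounds whose cell count with miR-34 switched on is under 0.7 times the count with it off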); conditions: A549 miR-34 inducible, Hoechst nuclei count, 48 h
# [12] = survival rescue of mitochondrial mutant cells in low glucose, primary screen, MELAS cybrids, Rieske KO mouse fibroblasts, CellTiter-Glo (AID 1508586;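 active means mean z-score across replicates of 1.96 or higher in either the MELAS or the Rieske mutant cell line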;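 further: z relative to plate mean and SD of compound and empty wells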)
# [13] = SU-DIPG-XXV glioma cell viability, MIPE5.0 library, qHTS (AID 1347068; cut-off not given, nearly all actives have IC50 up to about 30 µM;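 on IC50: cells exposed to compound for 48 hours before viability readout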)
# [14] = ovarian cancer cell viability with rucaparib, profiling panel, oncology-focused library, rucaparib conditional (AID 1508598); conditions: patient-derived ovarian cancer cells, CellTiter-Glo viability, 144 h, stronger effect = lower value
# [15] = growth inhibition of DIPG glioma cells, dose response, cell-based, SU-DIPG-XIII, MIPE4.0, CellTiter-Glo, qHTS (AID 1347061; cut-off not given, nearly all actives have AC50 up to about 37 µM;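 further: cells exposed to compound for 48 hours before readout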); conditions: SU-DIPG-XIII viability, CellTiter-Glo ATP luminescence
# [16] = growth inhibition of DIPG glioma cells, dose response, cell-based, JHH-DIPG-1, MIPE4.0, CellTiter-Glo, qHTS (AID 1347062; cut-off not given, nearly all actives have AC50 up to about 27 µM); conditions: JHH-DIPG-1 viability, CellTiter-Glo ATP luminescence
# [17] = SU-DIPG-VI glioma cell viability, MIPE4.0 library, CellTiter-Glo luminescence, qHTS (AID 1347066; cut-off not given, nearly all actives have AC50 up to about 30 µM;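 further: cells exposed to compound for 48 hours before readout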); conditions: CellTiter-Glo ATP luminescence
compound,measurement,setting,value
Cc1cc2c(cc1CC(=O)c1sccc1S(=O)(=O)Nc1onc(C)c1Cl)OCO2,nuclear beta-catenin stimulation,[1]; at 10 µM,1.6% (inactive)
same,nuclear beta-catenin stimulation,"[1]; stimulation, at 2 µM",3%
same,insulin secretion stimulation,[2],-0.3% (inactive)
same,viability decrease,[3],2.7% (inactive)
same,tube area decrease,[4],-20.9% (inactive)
same,GLP1 secretion stimulation,[5],2.9% (inactive)
same,inhibition of viability,[6],20.9% (inactive)
same,viability decrease (inhibition),[7],6.8% (inactive)
same,viability decrease (inhibition),[8],-17.2% (inactive)
same,outcome,[9],inactive
same,outcome,[10],inactive
same,fold change,"[11]; stronger effect = lower value, cell number ratio, induced over uninduced",0.871 (inactive)
same,fold change,[11]; measured here: relative caspase fold change +Dox/-Dox,0.772
same,cell count,"[11]; measured here: total cells with miR-34 induction, stronger effect = lower value",7800
same,cell count,[11]; measured here: total cells without miR-34 induction,8950
same,z-score,"[12]; MELAS cybrid survival, CellTiter-Glo 48 h, stronger effect = higher value",-0.207 (inactive)
same,z-score,"[12]; Rieske KO mouse fibroblast survival, CellTiter-Glo 72 h",-0.0127
CNC(=O)c1ccccc1Sc1ccc2c(/C=C/c3ccccn3)n[nH]c2c1,nuclear beta-catenin stimulation,[1]; at 10 µM,4.6% (inactive)
same,nuclear beta-catenin stimulation,"[1]; stimulation, at 2 µM",7.2%
same,insulin secretion stimulation,[2],4.65% (inactive)
same,viability decrease,[3],21% (inactive)
same,tube area decrease,[4],106% (active)
same,GLP1 secretion stimulation,[5],1% (inactive)
same,inhibition of viability,[6],45.5% (inactive)
same,viability decrease (inhibition),[7],59.2% (active)
same,viability decrease (inhibition),[8],56.9% (active)
same,AC50,[9],1320 nM (active)
same,AC50,[10],1180 nM (active)
same,IC50,[13],3720 nM (active)
same,viability,"[14]; at 0.000305 µM, OCI-C5x cells, with rucaparib 10 µM, 100% = cells with rucaparib alone",107% (inactive)
same,viability,"[14]; at 0.000305 µM, OCI-C5x cells, without rucaparib",114% (inactive)
same,viability,"[14]; at 0.000305 µM, OCI-P5x cells, with rucaparib 20 µM, 100% = cells with rucaparib alone",106% (inactive)
same,viability,"[14]; at 0.000305 µM, OCI-P5x cells, without rucaparib",95.9% (active)
same,viability,"[14]; at 0.00122 µM, OCI-C5x cells, with rucaparib 10 µM, 100% = cells with rucaparib alone",116% (inactive)
same,viability,"[14]; at 0.00122 µM, OCI-C5x cells, without rucaparib",110% (inactive)
same,viability,"[14]; at 0.00122 µM, OCI-P5x cells, with rucaparib 20 µM, 100% = cells with rucaparib alone",112% (inactive)
same,viability,"[14]; at 0.00122 µM, OCI-P5x cells, without rucaparib",93.6% (active)
same,viability,"[14]; at 0.00488 µM, OCI-C5x cells, with rucaparib 10 µM, 100% = cells with rucaparib alone",109% (inactive)
same,viability,"[14]; at 0.00488 µM, OCI-C5x cells, without rucaparib",110% (inactive)
same,viability,"[14]; at 0.00488 µM, OCI-P5x cells, with rucaparib 20 µM, 100% = cells with rucaparib alone",106% (inactive)
same,viability,"[14]; at 0.00488 µM, OCI-P5x cells, without rucaparib",98% (active)
same,viability,"[14]; at 0.0195 µM, OCI-C5x cells, with rucaparib 10 µM, 100% = cells with rucaparib alone",114% (inactive)
same,viability,"[14]; at 0.0195 µM, OCI-C5x cells, without rucaparib",103% (inactive)
same,viability,"[14]; at 0.0195 µM, OCI-P5x cells, with rucaparib 20 µM, 100% = cells with rucaparib alone",108% (inactive)
same,viability,"[14]; at 0.0195 µM, OCI-P5x cells, without rucaparib",94.2% (active)
same,viability,"[14]; at 0.0781 µM, OCI-C5x cells, with rucaparib 10 µM, 100% = cells with rucaparib alone",118% (inactive)
same,viability,"[14]; at 0.0781 µM, OCI-C5x cells, without rucaparib",98.3% (active)
same,viability,"[14]; at 0.0781 µM, OCI-P5x cells, with rucaparib 20 µM, 100% = cells with rucaparib alone",126% (inactive)
same,viability,"[14]; at 0.0781 µM, OCI-P5x cells, without rucaparib",96.6% (active)
same,viability,"[14]; at 0.313 µM, OCI-C5x cells, with rucaparib 10 µM, 100% = cells with rucaparib alone",110% (inactive)
same,viability,"[14]; at 0.313 µM, OCI-C5x cells, without rucaparib",97.7% (active)
same,viability,"[14]; at 0.313 µM, OCI-P5x cells, with rucaparib 20 µM, 100% = cells with rucaparib alone",101% (inactive)
same,viability,"[14]; at 0.313 µM, OCI-P5x cells, without rucaparib",87.8% (active)
same,viability,"[14]; at 1.25 µM, OCI-C5x cells, with rucaparib 10 µM, 100% = cells with rucaparib alone",112% (inactive)
same,viability,"[14]; at 1.25 µM, OCI-C5x cells, without rucaparib",105% (inactive)
same,viability,"[14]; at 1.25 µM, OCI-P5x cells, with rucaparib 20 µM, 100% = cells with rucaparib alone",95.4% (active)
same,viability,"[14]; at 1.25 µM, OCI-P5x cells, without rucaparib",85.8% (active)
same,viability,"[14]; at 5 µM, OCI-C5x cells, with rucaparib 10 µM, 100% = cells with rucaparib alone",110% (inactive)
same,viability,"[14]; at 5 µM, OCI-C5x cells, without rucaparib",93.2% (active)
same,viability,"[14]; at 5 µM, OCI-P5x cells, with rucaparib 20 µM, 100% = cells with rucaparib alone",107% (inactive)
same,viability,"[14]; at 5 µM, OCI-P5x cells, without rucaparib",83% (active)
NC(=O)c1ncn([C@@H]2O[C@H](CO)[C@@H](O)[C@H]2O)c1N,nuclear beta-catenin stimulation,[1]; at 10 µM,1.3% (inactive)
same,nuclear beta-catenin stimulation,"[1]; stimulation, at 2 µM",1.8%
same,insulin secretion stimulation,[2],-2.3% (inactive)
same,viability decrease,[3],-16.2% (inactive)
same,tube area decrease,[4],-6.4% (inactive)
same,GLP1 secretion stimulation,[5],1.9% (inactive)
same,inhibition of viability,[6],-20.6% (inactive)
same,viability decrease (inhibition),[7],-88.2% (inactive)
same,viability decrease (inhibition),[8],-22.4% (inactive)
same,outcome,[9],inactive
same,outcome,[15],inactive
same,outcome,[16],inactive
same,outcome,[10],inactive
same,outcome,[17],inactive
same,outcome,[13],inactive
